Calls of active or inactive are those of the source. How the source made its calls: active means hit-call score of the fitted dose curve at least 0.9, where 1 is the maximum; inactive means score below 0.9.

This test in a line: CEETOX_H295R_DOC: CeeTox H295R High-throughput Steroidogenesis Assay for DOC (AID 2283439). The conditions noted are these: actives raise or lower the signal. As for the experimental part:
CEETOX_H295R is a cell-based, multiplexed-readout assay that uses H295R, a human adrenal gland cell line, with measurements taken at 48 hours after chemical dosing in a 96-well plate.CEETOX_H295R_DOC is one of 23 assay component(s) measured or calculated from the CEETOX_H295R assay. It is designed to make measurements of hormone induction, a form of inducible reporter, as detected with absorbance signals by HPLC-MS-MS technology.Data from the assay component CEETOX_H295R_DOC was analyzed into 1 assay endpoint. This assay endpoint, CEETOX_H295R_DOC, was analyzed with bidirectional fitting relative to DMSO as the negative control and baseline of activity. Using a type of inducible reporter, gain or loss-of-signal activity using HPLC-MS-MS was used to understand synthesis of 11-Deoxycorticosterone in H295R cell line at 48hr of chemical exposure. To generalize the intended target to other relatable targets, this assay endpoint is annotated to the steroid hormone intended target family, where the subfamily is glucocorticoids.
Cell culture and media preparation procedures were conducted in accordance with OECD Test No. 456 guidelines, with minor modifications. H295R cells (ATCC CRL-2128) were expanded for 5 passages and frozen in batches in liquid nitrogen. Prior to the steroidogenesis assay, H295R cells were thawed and passed at least 4 times. The maximum passage was 10. Cells were maintained in a 1:1 mixture of DMEM/F12 supplemented with 5ml/L ITS+ Premix (BD Bioscience) and 12.5 ml/L Nu-Serum (BD Bioscience). After seeding cells into 96-well plates at 50-60% confluency, cells were allowed to adhere overnight. Prior to chemical testing, culture medium was replaced with 175 uL medium containing 10 uM forskolin to stimulate steroidogenesis for 48 hours. Following prestimulation, forskolin medium was replaced with medium containing test chemical solubilized in DMSO (ensuring a final concentration of 0.1% DMSO). Test chemicals were incubated for 48 hours, then the medium was removed and split into 2 vials containing approximately 75uL each, and stored at -80 C prior to hormone analysis. For steroid quantification, media samples were shipped to OpAns, LLC (Durham, NC) on dry ice, and samples were thawed to room temperature prior to liquid-liquid extraction. Steroid hormones were extracted from media samples using methyl tertbutyl ether (MTBE). An extra derivatization with dansyl chloride was included for estrogen (estrone and estradiol) detection only. Steroid hormones were separated by HPLC, eluted using a reverse phase C18 gradient with electrospray positive ionization, followed by quantification by tandem mass spectrometry (MS/MS). Data were acquired on a MassHunter Workstation Acquisition version B03.01 (Agilent Technologies, Inc.) and processed using MassHunter Quantitative Analysis for QQQ. Accuracy was determined for each hormone analyte from 3 standards to determine upper and lower limits of quantification (ULOQ and LLOQ, respectively) using a 7-point standard curve. Precision and accuracy of the extraction and quantification methods were calculated as the percent relative standard deviation (%RSD) of the spiked standards and percent spiked standard recovered, respectively. […] Test medium was removed following chemical exposure, and cell viability was evaluated in the same wells by MTT. MTT procedures were as follows: after removal of test medium, 500 uL of 0.5 mg/ml of 3-[4,5-dimethylthiazol-2-y]2,5-diphenyltetrazoliumbromide solution was added to the cells. Following a 4-hour incubation at 37 C and 5% CO2 to allow formazan-crystal formation, the MTT solution was removed and blue formazan salt crystals were solubilized using 500uL anhydrous isopropanol with shaking for 20 minutes. Absorbance was read at 570 and 650nm using a Packard Fusion microplate reader. Background correction of absorbance units was used to determine percent change relative to controls. […]
Turning to `NS(=O)(=O)C(F)(F)C(F)(F)C(F)(F)C(F)(F)C(F)(F)C(F)(F)C(F)(F)C(F)(F)F`, the outcome was inactive.

On to `C[C@]12CCC(=O)C=C1CC[C@@H]1[C@@H]2CC[C@@]2(C)[C@H]1CC[C@]2(C)O`, for which the result was inactive.

With `C=CC(N)=O`, the result was inactive. Still for that read-out and setting: next, `O=C(NC(=O)c1c(F)cccc1F)Nc1cc(Cl)c(OC(F)(F)C(F)F)c(Cl)c1`: “inactive”. Still for that read-out and setting: as for `CC1=C2C[C@H]3[C@@H](CC=C4C[C@@H](O)CC[C@@]43C)[C@@H]2CC[C@]12O[C@@H]1C[C@H](C)CN[C@H]1[C@H]2C`, the entry is “inactive”; as for `CCSC(=O)N(CC)C1CCCCC1`, “inactive”. Same read-out and setting: next, `Cc1ccc(O)c(C)c1`: “inactive”; `Clc1ccc(C(c2ccccc2Cl)C(Cl)(Cl)Cl)cc1` (configuration not stated): “inactive”.

As a reminder, the AC50 is the concentration giving half of the maximal activity seen. On to `CCC(=O)O[C@H]1CC[C@H]2[C@@H]3CCC4=CC(=O)CC[C@]4(C)[C@H]3CC[C@]12C`, for which the AC50 is 1.77 µM (active). Same read-out and setting: next, `ClC1=C(Cl)[C@]2(Cl)[C@@H]3[C@H]4C[C@H]([C@@H]5O[C@H]45)[C@@H]3[C@@]1(Cl)C2(Cl)Cl`: 14.6 µM (active).

Take `Cc1cc(O)ccc1Cl`: the compound was classed as inactive. The same measure, in the same setting: next, `CC#Cc1cc(C)nc(Nc2ccccc2)n1`: “inactive”. On to `Cc1cccc(C)c1N`, for which the compound was classed as inactive. For `Nc1ccc(-c2ccc(N)cc2)cc1`, the AC50 is 17.7 µM (active). Turning to `Oc1ccc(Cl)cc1Cl`, the result was inactive.

As for `CCOCCOC(C)=O`, the result was inactive. In the case of `c1cc2ccc3cccc4ccc(c1)c2c34`, the AC50 is 14.5 µM (active).

The values above are taken from PubChem BioAssay (EPA / NIEHS).
